Data: PMC11006913
Positions count from the first letter of the chain named.

Key:
Assay in all cases: PBM; 200 nM protein, PBS
Conditions in all cases: dsDNA, one strand shown
NKX2-4 [1] = biological target: T1, NKX2-4 (Homo sapiens, UniProt Q9H2Z4 175-261, P217L)
T1 sequence: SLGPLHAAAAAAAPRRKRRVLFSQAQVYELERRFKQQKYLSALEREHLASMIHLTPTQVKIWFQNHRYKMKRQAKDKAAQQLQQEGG

NKX2-4 [2] = biological target: T2, NKX2-4 (Homo sapiens, UniProt Q9H2Z4 175-261, T231S)
T2 sequence: T1 sequence with L43P, T57S

NKX2-4 [3] = biological target: T3, NKX2-4 (Homo sapiens, UniProt Q9H2Z4 175-261)
T3 sequence: T1 sequence with L43P

NKX2-4 [4] = biological target: T4, NKX2-4 (Homo sapiens, UniProt Q9H2Z4 175-261, R246Q)
T4 sequence: T1 sequence with L43P, R72Q

VENTX [5] = biological target: T5, VENTX (Homo sapiens, UniProt O95231 78-163, R121Q)
T5 sequence: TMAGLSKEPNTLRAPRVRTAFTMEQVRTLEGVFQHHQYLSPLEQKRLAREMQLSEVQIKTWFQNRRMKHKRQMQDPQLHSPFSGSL

HOXA4 [6] = biological target: HOXA4 (Homo sapiens, UniProt Q00056 201-287, W262R)
VENTX [7] = biological target: T6, VENTX (Homo sapiens, UniProt O95231 78-163)
T6 sequence: T5 sequence with Q44R

VENTX [8] = biological target: T7, VENTX (Homo sapiens, UniProt O95231 78-163, Y115F)
T7 sequence: T5 sequence with Y38F, Q44R

HOXA4 [9] = biological target: HOXA4 (Homo sapiens, UniProt Q00056 201-287, R217L)
HOXD13 [10] = biological target: HOXD13 (Homo sapiens, UniProt P35453 263-343, T313R)
NKX2-6 [11] = biological target: T8, NKX2-6 (Homo sapiens, UniProt A6NCS4 118-204)
T8 sequence: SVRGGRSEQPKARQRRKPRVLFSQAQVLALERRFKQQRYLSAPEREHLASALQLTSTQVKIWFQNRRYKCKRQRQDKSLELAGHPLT

HOXD13 [12] = biological target: HOXD13 (Homo sapiens, UniProt P35453 263-343)
HOXA4 [13] = biological target: HOXA4 (Homo sapiens, UniProt Q00056 201-287)
HOXD13 [14] = biological target: HOXD13 (Homo sapiens, UniProt P35453 263-343, T313A)
NKX2-6 [15] = biological target: T9, NKX2-6 (Homo sapiens, UniProt A6NCS4 118-204, F151L)
T9 sequence: T8 sequence with F34L

HOXA4 [16] = biological target: HOXA4 (Homo sapiens, UniProt Q00056 201-287, W262F)
HOXB9 [17] = biological target: HOXB9 (Homo sapiens, UniProt P17482 171-250, T197M)
HOXB9 [18] = biological target: HOXB9 (Homo sapiens, UniProt P17482 171-250)
HOXB9 [19] = biological target: HOXB9 (Homo sapiens, UniProt P17482 171-250, R186Q)
HOXA2 [20] = biological target: HOXA2 (Homo sapiens, UniProt O43364 129-215, R185T)
NKX2-6 [21] = biological target: T10, NKX2-6 (Homo sapiens, UniProt A6NCS4 118-204, R150C)
T10 sequence: T8 sequence with R33C

MSX2 [22] = biological target: MSX2 (Homo sapiens, UniProt P35548 130-214, R199I)
HOXA2 [23] = biological target: HOXA2 (Homo sapiens, UniProt O43364 129-215, R185K)
MSX2 [24] = biological target: MSX2 (Homo sapiens, UniProt P35548 130-214)
PROP1 [25] = biological target: PROP1 (Homo sapiens, UniProt O75360 56-141)
PROP1 [26] = biological target: PROP1 (Homo sapiens, UniProt O75360 56-141, R99H)
VAX1 [27] = biological target: VAX1 (Homo sapiens, UniProt Q5SQQ9 86-172)
PROP1 [28] = biological target: PROP1 (Homo sapiens, UniProt O75360 56-141, F88S)
MSX2 [29] = biological target: MSX2 (Homo sapiens, UniProt P35548 130-214, F161Y)
VAX1 [30] = biological target: VAX1 (Homo sapiens, UniProt Q5SQQ9 86-172, T142I)
HOXA2 [31] = biological target: HOXA2 (Homo sapiens, UniProt O43364 129-215, Y150S)
HOXA2 [32] = biological target: HOXA2 (Homo sapiens, UniProt O43364 129-215)
VAX1 [33] = biological target: VAX1 (Homo sapiens, UniProt Q5SQQ9 86-172, K157R)
VAX1 (Homo sapiens, UniProt Q5SQQ9 86-172, K157R), sequence (Q5SQQ9 86-172 K157R): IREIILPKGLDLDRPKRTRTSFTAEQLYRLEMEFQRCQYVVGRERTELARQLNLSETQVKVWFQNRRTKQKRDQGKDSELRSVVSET

HOXD13 (Homo sapiens, UniProt P35453 263-343, T313A), sequence (P35453 263-343 T313A): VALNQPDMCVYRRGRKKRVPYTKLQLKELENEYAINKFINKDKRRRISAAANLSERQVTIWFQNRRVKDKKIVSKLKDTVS
HOXA4 (Homo sapiens, UniProt Q00056 201-287), sequence (Q00056 201-287): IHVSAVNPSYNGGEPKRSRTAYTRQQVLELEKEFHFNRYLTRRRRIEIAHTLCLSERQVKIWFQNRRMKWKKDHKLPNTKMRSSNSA
HOXD13 (Homo sapiens, UniProt P35453 263-343), sequence (P35453 263-343): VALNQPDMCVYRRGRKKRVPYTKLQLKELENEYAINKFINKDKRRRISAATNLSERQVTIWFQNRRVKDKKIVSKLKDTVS
HOXD13 (Homo sapiens, UniProt P35453 263-343, T313R), sequence (P35453 263-343 T313R): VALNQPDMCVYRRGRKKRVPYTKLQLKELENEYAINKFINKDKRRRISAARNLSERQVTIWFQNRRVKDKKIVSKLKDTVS
HOXA4 (Homo sapiens, UniProt Q00056 201-287, W262R), sequence (Q00056 201-287 W262R): as the sequence (Q00056 201-287) above, with W62R counted along it
HOXA4 (Homo sapiens, UniProt Q00056 201-287, W262F), sequence (Q00056 201-287 W262F): as the sequence (Q00056 201-287) above, with W62F counted along it
HOXA4 (Homo sapiens, UniProt Q00056 201-287, R217L), sequence (Q00056 201-287 R217L): as the sequence (Q00056 201-287) above, with R17L counted along it
HOXA2 (Homo sapiens, UniProt O43364 129-215, R185T), sequence (O43364 129-215 R185T): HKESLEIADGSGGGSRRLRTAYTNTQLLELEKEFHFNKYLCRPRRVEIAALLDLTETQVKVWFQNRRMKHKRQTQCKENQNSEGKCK
PROP1 (Homo sapiens, UniProt O75360 56-141), sequence (O75360 56-141): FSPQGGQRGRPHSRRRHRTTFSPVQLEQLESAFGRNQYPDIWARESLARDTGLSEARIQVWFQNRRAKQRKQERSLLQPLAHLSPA
HOXA2 (Homo sapiens, UniProt O43364 129-215), sequence (O43364 129-215): as the sequence (O43364 129-215 R185T) above, with T57R counted along it
HOXA2 (Homo sapiens, UniProt O43364 129-215, R185K), sequence (O43364 129-215 R185K): as the sequence (O43364 129-215 R185T) above, with T57K counted along it
MSX2 (Homo sapiens, UniProt P35548 130-214), sequence (P35548 130-214): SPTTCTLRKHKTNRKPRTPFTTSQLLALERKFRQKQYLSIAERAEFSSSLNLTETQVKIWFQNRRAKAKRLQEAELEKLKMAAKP
MSX2 (Homo sapiens, UniProt P35548 130-214, R199I), sequence (P35548 130-214 R199I): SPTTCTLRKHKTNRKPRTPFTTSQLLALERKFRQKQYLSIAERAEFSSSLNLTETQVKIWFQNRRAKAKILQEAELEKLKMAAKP
HOXB9 (Homo sapiens, UniProt P17482 171-250), sequence (P17482 171-250): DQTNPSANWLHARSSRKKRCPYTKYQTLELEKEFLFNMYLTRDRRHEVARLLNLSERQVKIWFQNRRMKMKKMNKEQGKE
VAX1 (Homo sapiens, UniProt Q5SQQ9 86-172), sequence (Q5SQQ9 86-172): as the sequence (Q5SQQ9 86-172 K157R) above, with R72K counted along it
MSX2 (Homo sapiens, UniProt P35548 130-214, F161Y), sequence (P35548 130-214 F161Y): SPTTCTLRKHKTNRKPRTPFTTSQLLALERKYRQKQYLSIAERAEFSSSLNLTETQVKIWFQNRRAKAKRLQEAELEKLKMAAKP
HOXB9 (Homo sapiens, UniProt P17482 171-250, R186Q), sequence (P17482 171-250 R186Q): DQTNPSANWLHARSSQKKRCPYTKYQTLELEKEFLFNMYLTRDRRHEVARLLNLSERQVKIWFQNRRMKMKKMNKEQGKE
VAX1 (Homo sapiens, UniProt Q5SQQ9 86-172, T142I), sequence (Q5SQQ9 86-172 T142I): as the sequence (Q5SQQ9 86-172 K157R) above, with T57I, R72K counted along it
HOXB9 (Homo sapiens, UniProt P17482 171-250, T197M), sequence (P17482 171-250 T197M): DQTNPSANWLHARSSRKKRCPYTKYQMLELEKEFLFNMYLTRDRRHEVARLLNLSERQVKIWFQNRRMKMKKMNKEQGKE
PROP1 (Homo sapiens, UniProt O75360 56-141, F88S), sequence (O75360 56-141 F88S): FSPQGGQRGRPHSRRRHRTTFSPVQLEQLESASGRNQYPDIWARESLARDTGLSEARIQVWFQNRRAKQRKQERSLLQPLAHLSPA
HOXA2 (Homo sapiens, UniProt O43364 129-215, Y150S), sequence (O43364 129-215 Y150S): as the sequence (O43364 129-215 R185T) above, with Y22S, T57R counted along it
PROP1 (Homo sapiens, UniProt O75360 56-141, R99H), sequence (O75360 56-141 R99H): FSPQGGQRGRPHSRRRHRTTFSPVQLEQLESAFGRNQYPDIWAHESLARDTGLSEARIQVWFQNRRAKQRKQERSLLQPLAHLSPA

ATCGGTCC
binding signal (NKX2-4 [1]): 9.97 upbm affinity estimate (log intensity, higher = more binding, comparable within an allelic series) | binding signal (NKX2-4 [2]): 9.94 upbm affinity estimate (log intensity, higher = more binding, comparable within an allelic series) | binding signal (NKX2-4 [3]): 9.85 upbm affinity estimate (log intensity, higher = more binding, comparable within an allelic series) | binding signal (NKX2-4 [4]): 9.95 upbm affinity estimate (log intensity, higher = more binding, comparable within an allelic series)

CCCCCTGC
binding signal (VENTX [5]): 8.15 upbm affinity estimate (log intensity, higher = more binding, comparable within an allelic series) | binding signal (HOXA4 [6]): 9.55 upbm affinity estimate (log intensity, higher = more binding, comparable within an allelic series) | binding signal (VENTX [7]): 8.15 upbm affinity estimate (log intensity, higher = more binding, comparable within an allelic series) | binding signal (VENTX [8]): 8.11 upbm affinity estimate (log intensity, higher = more binding, comparable within an allelic series) | binding signal (HOXA4 [9]): 9.45 upbm affinity estimate (log intensity, higher = more binding, comparable within an allelic series) | binding signal (HOXD13 [10]): 9.12 upbm affinity estimate (log intensity, higher = more binding, comparable within an allelic series) | binding signal (NKX2-6 [11]): 8.96 upbm affinity estimate (log intensity, higher = more binding, comparable within an allelic series) | binding signal (HOXD13 [12]): 9.26 upbm affinity estimate (log intensity, higher = more binding, comparable within an allelic series) | binding signal (HOXA4 [13]): 9.54 upbm affinity estimate (log intensity, higher = more binding, comparable within an allelic series) | binding signal (HOXD13 [14]): 9.34 upbm affinity estimate (log intensity, higher = more binding, comparable within an allelic series) | binding signal (NKX2-6 [15]): 8.92 upbm affinity estimate (log intensity, higher = more binding, comparable within an allelic series) | binding signal (HOXA4 [16]): 9.59 upbm affinity estimate (log intensity, higher = more binding, comparable within an allelic series)

AGAGGGGC
binding signal (VENTX [5]): 8.19 upbm affinity estimate (log intensity, higher = more binding, comparable within an allelic series) | binding signal (HOXB9 [17]): 8.56 upbm affinity estimate (log intensity, higher = more binding, comparable within an allelic series) | binding signal (VENTX [7]): 8.3 upbm affinity estimate (log intensity, higher = more binding, comparable within an allelic series) | binding signal (VENTX [8]): 8.07 upbm affinity estimate (log intensity, higher = more binding, comparable within an allelic series) | binding signal (HOXB9 [18]): 8.46 upbm affinity estimate (log intensity, higher = more binding, comparable within an allelic series) | binding signal (HOXD13 [10]): 9.48 upbm affinity estimate (log intensity, higher = more binding, comparable within an allelic series) | binding signal (HOXD13 [12]): 9.71 upbm affinity estimate (log intensity, higher = more binding, comparable within an allelic series) | binding signal (HOXD13 [14]): 9.59 upbm affinity estimate (log intensity, higher = more binding, comparable within an allelic series) | binding signal (HOXB9 [19]): 8.41 upbm affinity estimate (log intensity, higher = more binding, comparable within an allelic series)

GCCAGGGC
binding signal (VENTX [5]): 7.76 upbm affinity estimate (log intensity, higher = more binding, comparable within an allelic series) | binding signal (HOXA4 [6]): 9.77 upbm affinity estimate (log intensity, higher = more binding, comparable within an allelic series) | binding signal (VENTX [7]): 7.69 upbm affinity estimate (log intensity, higher = more binding, comparable within an allelic series) | binding signal (VENTX [8]): 7.85 upbm affinity estimate (log intensity, higher = more binding, comparable within an allelic series) | binding signal (HOXA2 [20]): 6.87 upbm affinity estimate (log intensity, higher = more binding, comparable within an allelic series) | binding signal (HOXA4 [9]): 9.77 upbm affinity estimate (log intensity, higher = more binding, comparable within an allelic series) | binding signal (NKX2-6 [21]): 9.13 upbm affinity estimate (log intensity, higher = more binding, comparable within an allelic series) | binding signal (MSX2 [22]): 9.52 upbm affinity estimate (log intensity, higher = more binding, comparable within an allelic series) | binding signal (HOXA2 [23]): 10.3 upbm affinity estimate (log intensity, higher = more binding, comparable within an allelic series) | binding signal (HOXA4 [13]): 9.7 upbm affinity estimate (log intensity, higher = more binding, comparable within an allelic series) | binding signal (MSX2 [24]): 9.44 upbm affinity estimate (log intensity, higher = more binding, comparable within an allelic series) | binding signal (PROP1 [25]): 6.61 upbm affinity estimate (log intensity, higher = more binding, comparable within an allelic series) | binding signal (PROP1 [26]): 6.73 upbm affinity estimate (log intensity, higher = more binding, comparable within an allelic series) | binding signal (VAX1 [27]): 7.25 upbm affinity estimate (log intensity, higher = more binding, comparable within an allelic series) | binding signal (PROP1 [28]): 6.44 upbm affinity estimate (log intensity, higher = more binding, comparable within an allelic series) | binding signal (MSX2 [29]): 9.44 upbm affinity estimate (log intensity, higher = more binding, comparable within an allelic series) | binding signal (VAX1 [30]): 7.16 upbm affinity estimate (log intensity, higher = more binding, comparable within an allelic series) | binding signal (HOXA2 [31]): 10.4 upbm affinity estimate (log intensity, higher = more binding, comparable within an allelic series) | binding signal (HOXA4 [16]): 9.81 upbm affinity estimate (log intensity, higher = more binding, comparable within an allelic series) | binding signal (HOXA2 [32]): 6.74 upbm affinity estimate (log intensity, higher = more binding, comparable within an allelic series) | binding signal (VAX1 [33]): 7.15 upbm affinity estimate (log intensity, higher = more binding, comparable within an allelic series)
